Percent Effect data for eight compounds are collected here from ChEMBL document CHEMBL3988442, “University of Dundee, Small-Polar-MMV Screening Library” (2021).

Holding throughout (set-up): scale not given: direction of the effect not stated beside the values
Assay [1] addresses Protein translocase subunit SecA (Escherichia coli (strain K12)) (UniProt P10408). In words: Assay to Identify E. coli SecA ATPase Inhibitors. The class given is functional. Particulars: 30 µM.
The target in assay [2] is T1, Ubiquitin-activating enzyme e1, putative (Leishmania donovani (strain BPK282A1)) (UniProt E9BSI1).
T1 sequence (whole entry): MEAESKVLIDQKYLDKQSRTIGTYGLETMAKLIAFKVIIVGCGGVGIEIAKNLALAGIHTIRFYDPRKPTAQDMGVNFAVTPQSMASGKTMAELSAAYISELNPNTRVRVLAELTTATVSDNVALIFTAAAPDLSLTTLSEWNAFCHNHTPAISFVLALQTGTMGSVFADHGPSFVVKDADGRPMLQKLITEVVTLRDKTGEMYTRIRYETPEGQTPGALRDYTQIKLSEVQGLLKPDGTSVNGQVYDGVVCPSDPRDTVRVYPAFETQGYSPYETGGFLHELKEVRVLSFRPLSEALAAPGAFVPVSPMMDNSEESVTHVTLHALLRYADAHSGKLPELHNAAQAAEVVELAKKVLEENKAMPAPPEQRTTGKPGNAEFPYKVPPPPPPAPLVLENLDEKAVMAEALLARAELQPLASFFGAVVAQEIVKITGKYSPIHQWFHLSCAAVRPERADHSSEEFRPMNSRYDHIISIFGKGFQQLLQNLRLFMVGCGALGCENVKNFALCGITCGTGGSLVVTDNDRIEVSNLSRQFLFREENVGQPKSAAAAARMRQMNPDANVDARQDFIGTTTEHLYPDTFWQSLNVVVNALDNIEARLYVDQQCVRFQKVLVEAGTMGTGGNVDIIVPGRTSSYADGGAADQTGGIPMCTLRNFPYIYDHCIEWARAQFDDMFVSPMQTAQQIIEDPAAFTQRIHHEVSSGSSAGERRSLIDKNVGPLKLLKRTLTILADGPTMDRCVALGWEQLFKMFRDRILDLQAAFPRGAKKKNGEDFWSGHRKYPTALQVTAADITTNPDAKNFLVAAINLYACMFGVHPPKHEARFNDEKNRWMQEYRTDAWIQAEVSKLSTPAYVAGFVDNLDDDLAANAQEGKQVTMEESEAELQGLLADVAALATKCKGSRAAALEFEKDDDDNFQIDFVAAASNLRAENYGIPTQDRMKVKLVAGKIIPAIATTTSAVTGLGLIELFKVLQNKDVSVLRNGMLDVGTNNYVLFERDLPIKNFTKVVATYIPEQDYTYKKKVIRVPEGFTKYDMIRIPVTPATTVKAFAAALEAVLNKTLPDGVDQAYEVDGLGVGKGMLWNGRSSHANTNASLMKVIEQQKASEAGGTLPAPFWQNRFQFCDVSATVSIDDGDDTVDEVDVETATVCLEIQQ
In words: Leishmania donovani Ubiquitin Activating Enzyme (LdE1). Particulars: 30 µM. The class given is functional.

Assay [3] addresses AMP-activated protein kinase, AMPK (Homo sapiens) (UniProt P54646+O43741+P54619+Q9UGJ0+Q9Y478+Q13131+Q9UGI9). In words: AMP-dependent Kinase enzyme assay. An in vitro enzyme assay that detects ADP turnover that is directly proportional to AMPK activity. This uses naive AMPK that is activated during the assay with MK-8722. The class given is functional. Particulars: 30 µM.
Assay [4] concerns the target Sialic acid-binding Ig-like lectin 9 (Homo sapiens) (UniProt Q9Y336). Put plainly: Hs-Siglec9 ALPHAscreen SOP 20170721. Particulars: 10 µM. (In general: Alpha assays give light when donor and acceptor beads are brought close together.)
Another assay deals with Trypanosoma cruzi. Put plainly: Trypanosoma cruzi phosphomannomutase and mannose-1-phosphate guanylyltransferase assay. The class given is functional. To be noted: 10 µM.
In assay [5] the target is T2, Arginase-2, mitochondrial (Homo sapiens) (UniProt P78540).
T2 sequence (whole entry): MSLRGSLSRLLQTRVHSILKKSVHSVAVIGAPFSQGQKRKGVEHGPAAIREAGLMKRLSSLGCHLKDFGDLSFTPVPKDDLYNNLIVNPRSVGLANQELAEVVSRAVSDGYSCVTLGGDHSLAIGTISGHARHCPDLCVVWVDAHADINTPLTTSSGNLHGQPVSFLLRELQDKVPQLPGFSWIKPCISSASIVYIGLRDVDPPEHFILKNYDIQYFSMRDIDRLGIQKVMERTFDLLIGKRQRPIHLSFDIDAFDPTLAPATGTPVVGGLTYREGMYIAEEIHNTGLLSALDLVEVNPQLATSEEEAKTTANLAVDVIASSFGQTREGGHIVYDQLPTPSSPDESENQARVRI
In words: in vitro enzyme assay to detect the production of urea directly proportional to the activity of Arginase II. Note: in the data most compounds retested in dose-response had high values. It is filed as functional. Particulars: 33.3 µM.

Assay [6] has as its target T3, Proteasome subunit beta (Trypanosoma cruzi) (UniProt O96673).
T3 sequence (whole entry): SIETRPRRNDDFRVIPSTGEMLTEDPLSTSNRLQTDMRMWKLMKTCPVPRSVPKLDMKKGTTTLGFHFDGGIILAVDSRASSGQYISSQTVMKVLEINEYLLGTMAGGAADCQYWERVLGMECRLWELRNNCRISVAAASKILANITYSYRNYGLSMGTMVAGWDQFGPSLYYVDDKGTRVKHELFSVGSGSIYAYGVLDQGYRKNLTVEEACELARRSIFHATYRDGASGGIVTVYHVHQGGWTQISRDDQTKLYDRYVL
Put plainly: Trypanosoma cruzi proteasome chymotrypsin-like activity (TcProtChymo) assay. Note: in the data most compounds retested in dose-response had high values. To be noted: 9.37 µM. The class given is functional.

The species entered for the next assay is Homo sapiens. In words: To identify inhibition of the IFN signalling (Jak-Stat) pathway via expression of an eGFP reporter gene under the control of an IFN-stimulated response element (ISRE) containing MxA promoter. The class given is functional. Particulars: 30 µM. On the technique in general: A reporter such as luciferase makes a cellular process visible.

Assay [7] addresses T4, Tyrosyl-tRNA synthetase, putative (Trypanosoma cruzi (strain CL Brener)) (UniProt Q4DSP6).
T4 sequence (whole entry): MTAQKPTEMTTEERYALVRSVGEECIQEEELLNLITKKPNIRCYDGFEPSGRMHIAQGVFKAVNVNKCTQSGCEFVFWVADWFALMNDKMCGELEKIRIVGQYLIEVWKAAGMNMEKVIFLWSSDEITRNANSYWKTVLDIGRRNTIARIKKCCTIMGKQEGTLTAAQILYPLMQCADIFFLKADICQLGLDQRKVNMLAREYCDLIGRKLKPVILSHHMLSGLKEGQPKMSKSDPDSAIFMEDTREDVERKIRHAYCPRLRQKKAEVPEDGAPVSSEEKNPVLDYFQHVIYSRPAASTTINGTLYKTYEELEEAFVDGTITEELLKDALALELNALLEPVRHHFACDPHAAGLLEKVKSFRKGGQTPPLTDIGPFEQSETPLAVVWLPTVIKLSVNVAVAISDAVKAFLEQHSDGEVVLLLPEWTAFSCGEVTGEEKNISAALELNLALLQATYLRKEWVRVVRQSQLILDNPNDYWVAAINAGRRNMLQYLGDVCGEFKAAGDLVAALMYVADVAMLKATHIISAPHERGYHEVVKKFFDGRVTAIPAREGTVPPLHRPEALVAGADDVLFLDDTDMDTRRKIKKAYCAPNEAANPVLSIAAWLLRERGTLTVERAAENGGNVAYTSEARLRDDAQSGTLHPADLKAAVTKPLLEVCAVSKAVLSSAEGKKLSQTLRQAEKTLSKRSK
In words: Trypanosoma cruzi tyrosyl tRNA synthetase (TcYRS) _High Tyrosine SOP. Note: in the data most compounds retested in dose-response had high values. It is filed as functional. To be noted: 30 µM.

Assay [8] deals with T4, Tyrosyl-tRNA synthetase, putative (Trypanosoma cruzi (strain CL Brener)). Put plainly: Trypanosoma cruzi tyrosyl tRNA synthetase (TcYRS) SOP. It is filed as functional. Particulars: 30 µM.
In assay [9] the target is Chromo domain-containing protein 1 (Saccharomyces cerevisiae (strain ATCC 204508 / S288c) (Baker's yeast)) (UniProt P32657). In words: ScCHD-1 Enzyme Inhibition Assay. Note: in the data most compounds retested in dose-response had high values. It is filed as functional. Particulars: 30 µM.
Chain of Chromo domain-containing protein 1 (Saccharomyces cerevisiae (strain ATCC 204508 / S288c) (Baker's yeast)) (P32657 whole entry, the tested form may be a part): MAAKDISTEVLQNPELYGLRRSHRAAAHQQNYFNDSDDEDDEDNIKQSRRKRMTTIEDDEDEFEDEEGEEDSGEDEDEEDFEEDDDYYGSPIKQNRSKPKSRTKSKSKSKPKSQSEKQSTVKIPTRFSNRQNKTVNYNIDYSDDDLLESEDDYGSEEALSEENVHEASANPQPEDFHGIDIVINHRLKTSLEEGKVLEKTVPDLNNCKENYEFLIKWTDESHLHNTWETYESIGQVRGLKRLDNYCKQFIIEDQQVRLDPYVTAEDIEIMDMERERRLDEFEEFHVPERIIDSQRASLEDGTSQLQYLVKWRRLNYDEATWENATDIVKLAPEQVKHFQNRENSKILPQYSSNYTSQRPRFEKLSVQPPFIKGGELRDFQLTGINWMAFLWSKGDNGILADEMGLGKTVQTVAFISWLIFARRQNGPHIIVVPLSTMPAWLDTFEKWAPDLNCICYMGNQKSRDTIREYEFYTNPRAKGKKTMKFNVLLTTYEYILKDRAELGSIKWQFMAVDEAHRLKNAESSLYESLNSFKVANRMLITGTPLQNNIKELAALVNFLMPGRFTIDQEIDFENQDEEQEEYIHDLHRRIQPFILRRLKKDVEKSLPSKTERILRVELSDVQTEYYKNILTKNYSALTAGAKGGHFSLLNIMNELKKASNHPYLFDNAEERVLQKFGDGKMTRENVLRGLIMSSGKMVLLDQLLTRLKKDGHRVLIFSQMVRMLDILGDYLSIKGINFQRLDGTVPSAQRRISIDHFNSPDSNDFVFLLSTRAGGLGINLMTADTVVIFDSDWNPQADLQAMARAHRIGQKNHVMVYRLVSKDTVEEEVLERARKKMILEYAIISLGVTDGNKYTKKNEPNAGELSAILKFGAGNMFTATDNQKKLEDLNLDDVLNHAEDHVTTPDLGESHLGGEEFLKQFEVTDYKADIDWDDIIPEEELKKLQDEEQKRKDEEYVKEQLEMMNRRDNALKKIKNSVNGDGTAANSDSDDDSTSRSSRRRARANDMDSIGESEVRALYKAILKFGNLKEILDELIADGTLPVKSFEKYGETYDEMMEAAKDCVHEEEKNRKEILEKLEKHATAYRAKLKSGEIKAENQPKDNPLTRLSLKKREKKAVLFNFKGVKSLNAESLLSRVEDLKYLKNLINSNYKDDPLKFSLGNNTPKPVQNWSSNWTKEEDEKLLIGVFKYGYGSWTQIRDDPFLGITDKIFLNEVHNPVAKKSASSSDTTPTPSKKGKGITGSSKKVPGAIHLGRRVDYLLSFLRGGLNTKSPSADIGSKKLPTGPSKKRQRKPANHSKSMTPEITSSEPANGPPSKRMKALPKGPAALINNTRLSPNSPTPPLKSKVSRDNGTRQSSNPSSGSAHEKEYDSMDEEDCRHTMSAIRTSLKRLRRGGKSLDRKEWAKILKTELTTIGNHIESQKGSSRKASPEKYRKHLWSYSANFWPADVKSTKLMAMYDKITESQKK

Each structure is given as a SMILES string. For some of these results: Measured potencies and affinities stand elsewhere.

Chain of Protein translocase subunit SecA (Escherichia coli (strain K12)) (P10408 whole entry): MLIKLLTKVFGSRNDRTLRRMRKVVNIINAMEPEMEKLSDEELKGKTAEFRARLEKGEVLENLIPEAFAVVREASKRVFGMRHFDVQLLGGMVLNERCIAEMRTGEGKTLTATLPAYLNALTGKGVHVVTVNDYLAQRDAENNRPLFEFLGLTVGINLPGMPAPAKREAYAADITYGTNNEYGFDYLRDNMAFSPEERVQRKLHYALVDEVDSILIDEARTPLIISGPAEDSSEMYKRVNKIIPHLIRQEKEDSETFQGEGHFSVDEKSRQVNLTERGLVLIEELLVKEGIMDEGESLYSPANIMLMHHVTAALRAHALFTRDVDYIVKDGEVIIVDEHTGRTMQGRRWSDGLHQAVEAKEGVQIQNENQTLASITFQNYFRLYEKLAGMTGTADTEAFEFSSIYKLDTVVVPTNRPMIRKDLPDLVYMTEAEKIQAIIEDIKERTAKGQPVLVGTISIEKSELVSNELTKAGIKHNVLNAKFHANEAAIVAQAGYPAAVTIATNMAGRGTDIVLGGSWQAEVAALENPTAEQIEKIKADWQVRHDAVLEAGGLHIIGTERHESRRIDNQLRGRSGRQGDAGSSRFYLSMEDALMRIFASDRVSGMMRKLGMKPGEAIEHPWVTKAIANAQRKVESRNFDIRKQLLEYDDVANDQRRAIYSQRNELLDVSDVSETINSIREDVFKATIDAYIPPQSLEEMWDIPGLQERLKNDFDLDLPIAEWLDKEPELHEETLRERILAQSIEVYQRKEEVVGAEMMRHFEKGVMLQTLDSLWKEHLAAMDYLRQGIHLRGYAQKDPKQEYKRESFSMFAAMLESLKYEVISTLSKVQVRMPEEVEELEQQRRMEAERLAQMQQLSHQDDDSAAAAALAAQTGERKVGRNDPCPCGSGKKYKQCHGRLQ
Chain of Sialic acid-binding Ig-like lectin 9 (Homo sapiens) (Q9Y336 whole entry): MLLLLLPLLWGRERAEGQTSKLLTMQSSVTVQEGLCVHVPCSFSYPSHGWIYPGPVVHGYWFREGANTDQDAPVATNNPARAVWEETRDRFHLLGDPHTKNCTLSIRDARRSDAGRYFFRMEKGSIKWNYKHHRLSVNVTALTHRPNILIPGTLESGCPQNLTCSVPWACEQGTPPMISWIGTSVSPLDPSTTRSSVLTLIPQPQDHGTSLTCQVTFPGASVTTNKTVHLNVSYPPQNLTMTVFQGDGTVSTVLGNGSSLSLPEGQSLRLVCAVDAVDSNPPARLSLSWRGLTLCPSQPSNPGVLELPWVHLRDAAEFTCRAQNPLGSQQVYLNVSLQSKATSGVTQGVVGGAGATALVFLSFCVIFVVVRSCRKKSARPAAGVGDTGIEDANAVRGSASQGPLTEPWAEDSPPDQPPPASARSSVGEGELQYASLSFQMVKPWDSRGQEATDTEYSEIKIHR

For `Cc1cn2c(n1)CCC(NC(=O)c1ccc(CS(C)(=O)=O)o1)C2` (stereo not drawn), the Percent Effect is -2.09% in assay [1]; 7.89% in [2]; 0.931% in assay [3]; 9.84% in assay [4]; 4.13% in the assay with Trypanosoma cruzi; 0.766% in [5]. For the same compound, the Percent Effect was 9.52% in assay [6]; 3.27% in the assay listed under Homo sapiens; 3.43% in [7]; 9.76% in assay [8]; -9.57% in assay [9].
Regarding `O=C(NCc1cnc2n1CCN(c1ncc(F)cn1)CC2)C1CCC1`, the Percent Effect in assay [1] is -3.67%; in assay [2], 0%; in [3], 0.174%; in assay [4], 23.6%; in the assay on Trypanosoma cruzi it was 2.83%; in [5], 1.24%. Besides, the Percent Effect in [6] is -0.772%; in the assay filed under Homo sapiens, -4.55%; in [7], 4.3%; in assay [8] it was 3.7%; in [9], 0.0919%.
On to `Cc1ccc(C(=O)N2CCC(Oc3ccc(F)cc3F)CC2)c(=O)[nH]1`, for which the Percent Effect was -4.74% in assay [1]; 5.26% in assay [2]; 3.18% in [3]; -2.22% in assay [4]; -7.52% in the assay on Trypanosoma cruzi; 1.53% in [5]. In addition, the Percent Effect in assay [6] is 8.69%; in the assay listed under Homo sapiens, 43.4%; in assay [7], 0.49%; in assay [8], 4.88%; in assay [9], -4.43%.
Consider `O=C(COc1coc(CN2CCCC2)cc1=O)NCc1ccccc1Cl`, for which the Percent Effect in assay [1] is -2.51%; in assay [2] it was 1.33%; in assay [3], 5.09%; in [4], 5.58%; with Trypanosoma cruzi, 0.393%; in [5] it was -1.94%. Moreover, the Percent Effect in assay [6] is 7.02%; in the assay listed under Homo sapiens it was -13.6%; in assay [7] it was 6.35%; in [8] it was 10.3%; in assay [9], 0.789%.
As for `N#Cc1cccc(NC(=O)N[C@H](CO)c2ccccc2)c1`, the Percent Effect in assay [1] is -2.38%; in assay [2] it was 5.41%; in assay [3], 5.16%; in assay [4], 5.37%; in the assay with Trypanosoma cruzi, -1.35%; in [5] it was 3.33%. Further, the Percent Effect was 11.6% in [6]; 5.19% in the assay filed under Homo sapiens; 1.59% in assay [7]; 12.2% in assay [8]; -2.38% in assay [9].
Take `O=C(Cc1ccc(F)cc1)NCCNCC1CNc2ccnn2C1` (stereo not drawn): the Percent Effect in [1] was -1.32%; in assay [2], 18.9%; in assay [3], -4.44%; in [4], 24.8%; in the assay with Trypanosoma cruzi it was 10.8%; in assay [5], 10%. In addition, the Percent Effect was 6.72% in assay [6]; 2.03% in the assay filed under Homo sapiens; 8.99% in assay [7]; 17.1% in assay [8]; -7.92% in [9].
With `CC(Cn1cccn1)NC(=O)N(C)Cc1ccc(Cl)s1` (stereo not drawn), the Percent Effect in assay [1] is -7.83%; in assay [2], 2.53%; in assay [3] it was -3.14%; in assay [4] it was 9.63%; with Trypanosoma cruzi, 7.27%; in assay [5] it was -8.37%. For the same compound, the Percent Effect in [6] was 0.409%; in the assay filed under Homo sapiens, 2.27%; in [7] it was -1.48%; in assay [8], 3.8%; in assay [9] it was -2.46%.
Consider `CC(OCC(F)(F)F)C(=O)N1CCN(S(C)(=O)=O)CC1` (stereo not drawn), for which the Percent Effect was -3.82% in [1]; 8.22% in assay [2]; 1.32% in assay [3]; -5.16% in [4]; -3.92% in the assay on Trypanosoma cruzi; 1.36% in assay [5]. The Percent Effect is 9.05% in assay [6]; 17.4% in the assay filed under Homo sapiens; 6.45% in [7]; 15% in [8]; -6.7% in assay [9].
